ELG1 DNA repair = blocks ELG1-dependent DNA repair in HEK293T cells; actives 2.3% (n = 330,000); HEK293T ELG1-luciferase reporter, luminescence, 16 h; DNA damage induced by 5-fluorouridine; AID 504467; Potency, µM (top dose mostly 46.1 µM), inactives show at the top dose activity change, negative = inhibition, actives largely listed as inhibitors; also: % is scaled to controls: 0 for no effect and ±100 for the full control effect; nearly all actives have a fitted effect of over 55% in size
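Overnight (16 hr) co-exposure of 2,000 cells/well to 5-fluorouridine and compound at 37 °C preceded detection. Luciferase was quantified via ONE-Glo luminescence; loss of signal denotes inhibition.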
ELG1 genotoxic = genotoxicity induction in ELG1-luciferase HEK293T cells | HEK293T ELG1-luciferase reporter, luminescence, 16 h | Potency, µM (series often up to 46 µM), without a hit: at the top dose activity change, positive = activation, usual class: activators | actives 1.3% (n = 330,000) | AID 504466; also: % of control where 0% means no effect; nearly all actives have a fitted effect of over 60% in size
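Reporter readout depends on ELG1 protein level, which increases with genetic stress. After 16 hr compound exposure at 37 °C, luciferase activity was quantified using ONE-Glo.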
SMN2 splice enh = SMN2 splice variant enhancement | HEK293 SMN2-luciferase splicing reporter, luminescence, 30-36 h | Potency, µM (highest dose often 46.1 µM), for inactives: top-dose activity change, positive = activation, actives largely listed as activators | actives 2.8% (n = 210,000); also: % of control where 0% means no effect; nearly all actives have a fitted effect of over 55% in size
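HEK293 cells carry an SMN2 minigene-luciferase reporter in which exon 7 inclusion puts luciferase in frame. Cells were seeded at 2000 cells/well, attached for 10-12 hours, then exposed to compounds for 30-36 hours at 37C before ONE-Glo luminescence.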
FLuc modulator = firefly luciferase modulation, counter-screen for miR-21 project | P08659 | purified FLuc, Km substrates, luminescence inhibition | Potency, µM (series often up to 57.5 µM), without a hit: at the highest dose activity change, negative = inhibition, most hits filed as inhibitors | actives 6.9% (n = 360,000) | AID 588342;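 also: plate controls were vehicle for no effect and reference inhibitor for full effect; nearly all actives have a fitted effect of over 55% in size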
Target sequence (P08659 whole entry, looked up): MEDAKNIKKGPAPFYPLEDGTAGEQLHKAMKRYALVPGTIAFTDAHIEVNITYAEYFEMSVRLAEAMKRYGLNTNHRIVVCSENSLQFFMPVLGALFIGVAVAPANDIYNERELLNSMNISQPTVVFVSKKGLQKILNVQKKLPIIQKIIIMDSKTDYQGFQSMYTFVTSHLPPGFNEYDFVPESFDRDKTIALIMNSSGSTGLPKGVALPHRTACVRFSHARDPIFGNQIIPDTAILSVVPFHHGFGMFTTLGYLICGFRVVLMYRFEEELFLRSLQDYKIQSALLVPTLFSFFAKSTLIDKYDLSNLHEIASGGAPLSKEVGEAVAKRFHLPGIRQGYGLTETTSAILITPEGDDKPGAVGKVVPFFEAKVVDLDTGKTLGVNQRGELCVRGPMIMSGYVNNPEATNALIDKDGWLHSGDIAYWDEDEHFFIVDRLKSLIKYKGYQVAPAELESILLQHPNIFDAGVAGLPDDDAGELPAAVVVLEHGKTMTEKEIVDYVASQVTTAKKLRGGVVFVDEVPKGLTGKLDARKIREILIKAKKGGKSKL
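Purified P. pyralis luciferase, 10 nM final, with Km-level 10 uM D-luciferin and 10 uM ATP in 50 mM Tris acetate pH 7.5, 10 mM Mg acetate, 0.01% Tween-20, 0.05% BSA; 6-point qHTS titration about 60 µM downward; luminescence read.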
Rab9 prom act = activators of Rab9 promoter; Huh7 Rab9 promoter-luciferase reporter, luminescence, 24 h; AID 485297; actives 2.8% (n = 320,000); Potency, µM (highest dose often 9.22 µM), without a hit: at the top dose activation, negative = inhibition, hits mostly activators; also: % of control where 0% means no effect; nearly all actives have a fitted effect of over 60% in size
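Stable Rab9-luc Huh7, 1500 cells/well, 2 h settle; cmpd in DMSO, 24 h, 37 °C/5% CO2; luciferase reagent 10 min RT; luminescence.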
NPC1 promoter act = activates the NPC1 promoter. AID 485313. actives 2.4% (n = 320,000). Potency, µM (highest dose often 9.22 µM), inactives show at the highest dose activation, most hits filed as activators. Huh7 NPC1 promoter luciferase reporter, 24 h; also: % of control where 0% means no effect; nearly all actives have a fitted effect of over 60% in size
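Luminescence read-out of NPC1 promoter-driven luciferase in stably transfected Huh7 cells; compounds delivered in DMSO and left 24 h at 37C, 5% CO2, qHTS titration format.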
Numbers without * were called inactive; ? = inconclusive; nt = no result shown; [ ] = dose if it differs, or a comment. Sampled rows, rich in hits. Any-hit rate of the full collection: about 9.3%. Calls follow the shape of the dose curve; as a rule, active = well fitted curve in the direction sought with a large enough effect; inconclusive = small, poorly fitted or top-dose-only effect, or another doubt; inactive = no such curve, though single readings can be large; an effect the other way counts as inactive or inconclusive. Potency is read from the fitted curve at half-maximal effect.

SMILES | ELG1 DNA repair | ELG1 genotoxic | SMN2 splice enh | FLuc modulator | Rab9 prom act | NPC1 promoter act
CC(=O)Nc1cccc(-c2nc(-c3ccccc3)no2)c1 | nt | nt | nt | 2.4µM* | nt | nt
O=C(O)c1cccc(NC(=S)NC(=O)c2cccc(OCc3ccccc3)c2)c1 | ? | 9% | nt | 19µM* | ? | 25%
Cc1c(C(=O)OC2CCCCC2)[nH]c2c1C(=O)CC(C)(C)C2 | nt | nt | -26% | 0% | nt | nt
COc1ccccc1NC(CC(=O)c1ccccc1)C(=O)OCC(=O)c1ccc(Br)cc1 (configuration not stated) | ? | 2.1µM* | 27% | 2.1µM* | 11% | 20%
Cc1ccc(C(=O)COC(=O)COc2ccccc2[N+](=O)[O-])s1 | 7% | 0% | nt | -17% | 1% | 0%
COc1ccccc1CN(C)C(=O)CSc1nnc(C2CC2)n1C1CC1 | -6% | 2% | nt | -1% | -7% | -5%
C/C(=N\NC(=O)c1cccc(N/N=C(\C)c2cc(O)ccc2O)c1)c1cc(O)ccc1O | 16µM* | -15% | -56% | 12µM* | -35% | -18%
CC(=O)Nc1sc2c(c1C#N)CCCC2 | nt | nt | -5% | 3% | nt | nt
CCS(=O)(=O)Nc1ccc(-c2ccc(NS(=O)(=O)CC)c(OC)c2)cc1OC | 23µM* | -2% | -16% | -1% | -1% | -2%
Cc1c(Cl)cnc(NC(=O)COC(=O)[C@@H](NC(=O)c2ccco2)C(C)C)c1Cl | -21% | 2% | nt | nt | nt | nt
Cc1nnc(NC(=O)c2ccc3ccccc3n2)s1 | ? | ? | nt | 24µM* | 3.5µM* | ?
O=C(c1ccc(-c2ccccc2Cl)o1)N1CCC1 | ? | ? | nt | 17µM* | ? | ?
CCOC(=O)Cc1c(C)nc2cc(-c3ccc(C(C)(C)C)cc3)[nH]n2c1=O | ? | ? | -5% | 11µM* | 10% | 1%
CCOC(=O)c1ccc(NC(=O)c2cn(CCC#N)nc2-c2ccc3c(c2)OCCO3)cc1 | 15µM* | -1% | 10% | 4% | -2% | -1%
COc1cccc(CNC(=O)CS(=O)(=O)Cc2nc(-c3ccc(C)cc3)oc2C)c1OC | 8% | 1% | nt | 11% | 2% | -4%
CCCc1nc2oc3c(NCC4CCCO4)ncnc3c2c2c1COC(C)(C)C2 (configuration not stated) | -16% | 2% | -13% | 8% | 0% | -2%
COc1ccccc1NC(=O)CC(c1ccc(OC(C)C)cc1)c1ccccc1OC (configuration not stated) | 8.2µM* | -5% | -11% | -3% | 1% | -1%
CC(C)c1nc2oc3c(NCC4CCCO4)ncnc3c2c2c1CCC2 (configuration not stated) | 16µM* | -3% | ? | 0% | 12% | -2%
CC(=O)C1=C(O)C(=O)N(C)C1c1ccccc1[N+](=O)[O-] (configuration not stated) | -1% | 1% | nt | -24% | 2% | -2%
CC(C)CCCNc1nc(N2CCOCC2)nc(N2CCOCC2)n1 | 10µM* | 0% | -11% | 0% | -2% | 0%
CC(=O)c1ccc(OCCCC(=O)N(CCC2=CCCCC2)c2c(N)n(Cc3ccccc3)c(=O)[nH]c2=O)cc1 | -29% | -13% | nt | 5% | 2% | -9%
O=C(CSc1nc2ccccc2nc1N1CCCC1)Nc1ccc(F)cc1 | 1% | 1% | nt | 4% | 0% | 0%
Brc1ccc(-c2nnc(SCCC3OCCCO3)o2)cc1 | ? | 13% | 26% | 15µM* | 23% | 24%
CN(CC(=O)NCc1ccccc1Cl)CC(=O)Nc1cccc(F)c1 | -28% | -1% | -16% | -1% | 0% | 1%
O=C(NCCc1ccccc1)C(=O)Nc1cccc(Br)c1 | nt | nt | -2% | 0% | nt | nt
SMILES | ELG1 DNA repair | ELG1 genotoxic | SMN2 splice enh | FLuc modulator | Rab9 prom act | NPC1 promoter act
CCNCc1cc([N+](=O)[O-])ccc1OCC | 2% | 1% | 5% | 2% | 0% | -1%
CCCCOc1ccc(N2CC(C(=O)NCCc3ccc(OC)c(OC)c3)CC2=O)cc1 (configuration not stated) | -21% | 20% | -31% | -1% | 0% | -3%
CCOCC(=O)Nc1c(C(=O)Nc2ccc3c(c2)OCCO3)oc2ccccc12 | ? | ? | 2.8µM* | -15% | 0.71µM* | 1.4µM*
CCC(C(=O)OC)(C(=O)OC)c1ccc([N+](=O)[O-])cc1 | -14% | 0% | 0% | -2% | 1% | -1%
O=C(CCNC(=O)C1CCN(S(=O)(=O)c2ccccc2)CC1)NCc1ccc(Cl)c(Cl)c1 | -9% | -11% | nt | 4% | 0% | 0%
COCC(=O)N(CCc1ccccc1)Cc1cc2cc(C)ccc2nc1Cl | -13% | -2% | nt | -6% | 2% | -5%
O=C(OCC(=O)N1CCN(C(=O)c2ccco2)CC1)c1cc(-c2ccccc2)nc2ccccc12 | 15µM* | -12% | 1% | 15µM* | 8% | -2%
Cc1cc2c(s1)c1cnn(-c3ccccc3)c(=O)c1n2C | 3% | -1% | nt | 6.7µM* | ? | 15%
CCN(C(=O)CSc1n[nH]c(-c2ccccc2)n1)c1c(N)n(Cc2ccccc2)c(=O)[nH]c1=O | 5% | -3% | nt | -11% | -1% | -1%
CCOc1cccc(C(=O)Nc2cccc(-c3nnc(-c4ccccc4)o3)c2)c1 | 9.2µM* | -9% | -15% | 6.7µM* | 6% | 1%
CCOc1ccc(CNC(=O)c2ccc3c(c2)nc2n3CCOC2)cc1OC | nt | nt | nt | -8% | nt | nt
COc1ccc(/C=C2\SC(=S)N(CCCC(=O)Nc3cccc(C(=O)O)c3)C2=O)cc1OC | ? | -20% | nt | 3% | -1% | -6%
O=C(Nc1ccc2oc(-c3cc(Br)ccc3Cl)nc2c1)c1ccc2ccccc2c1 | nt | nt | -6% | -8% | nt | nt
Cc1cccnc1NC(=S)Nc1ncccc1C | ? | ? | nt | 13µM* | 0.71µM* | 1.3µM*
O=C(Nc1ccc2oc(-c3cccnc3)nc2c1)c1ccc(Br)o1 | -4% | 8% | -26% | -11% | -1% | 6%
COc1cc(OC)cc(C(=O)NNC(=S)Nc2ccccc2OC)c1 | -7% | 4% | 6% | 21µM* | -5% | 1%
COc1nc(Nc2ccc3c(c2)OCO3)nc(OC)n1 | ? | ? | -3% | -7% | -1% | 18%
Cc1ccccc1OCc1nc2ccccc2[nH]1 | ? | ? | nt | 4.8µM* | 1.8µM* | ?
COc1ccc(CCNc2nc(C)nc3c2oc2ccccc23)cc1OC | 10µM* | -12% | -56% | -6% | -5% | 0%
COc1cc2ccccc2cc1C(=O)Nc1sc2c(c1C(N)=O)CCN(C(C)C)C2 | -10% | -1% | nt | 9.5µM* | -6% | -7%

High-throughput results as filed in PubChem BioAssay.
